Each structure is given as a SMILES string. About 83,000 compounds went through this panel and 20% of them were active in at least one assay; those are over-represented in the sample as a whole.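 In brief: 96-well plates, 48 h treatment, single concentration, percent growth endpoint.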 Unmarked numbers belong to inactive results. Activity calls are given as the source filed them. The calls were made as follows: active = growth percent below 10; inactive = the rest.

Among the test systems are NCI-H23 lung; NCI-H226 lung; NCI-H322M lung; HOP-62 NSCLC; NCI-H460 lung; HOP-92 NSCLC; NCI-H522 lung; A549/ATCC NSCLC; 786-0 renal; COLO 205 colon; DU-145 prostate; K-562 leukemia; MDA-MB-231 breast; RXF 393 renal; SF-268 CNS; SF-539 CNS; UACC-257 melanoma; SF-295 CNS; M14 melanoma.
Holding throughout (assay): NCI-60 one-dose screen, 48 h (100 = growth as untreated, 0 = no growth, -100 = all killed)
Common to all, as to details: 10 µM unless noted

As for `C/C(=N\Nc1ccc2ccccc2n1)c1ccccn1`, the growth in the test with NCI-H23 lung was 23.3%; with NCI-H226 lung, 0.47% (active); with NCI-H322M lung it was -12% (active); in the test on HOP-62 NSCLC, 5.02% (active); in the test with NCI-H460 lung it was 0.889% (active); in the test with HOP-92 NSCLC, -10.9% (active). In addition, the growth was -16.4% (active) with NCI-H522 lung; 4.55% (active) in the test on A549/ATCC NSCLC; 6.89% (active) in the test with 786-0 renal; 0.767% (active) in the test with COLO 205 colon; 13.1% in the test with DU-145 prostate; 2.37% (active) in the test on K-562 leukemia. Moreover, the growth in the test with MDA-MB-231 breast was -5.17% (active); in the test on RXF 393 renal, 9.99% (active); with SF-268 CNS, -3.84% (active); in the test on SF-539 CNS it was -44.2% (active); in the test with UACC-257 melanoma it was -22.6% (active).
Regarding `Cc1ccc2[nH]cc(-c3nc(-c4cn(C)c5ncccc45)cs3)c2c1`, the growth in the test on NCI-H23 lung is 74.7%; in the test with NCI-H226 lung, 74.2%; in the test on NCI-H322M lung, 101%; in the test with HOP-62 NSCLC, 105%; with NCI-H460 lung, 91.4%; in the test with HOP-92 NSCLC it was 74.6%. The growth was 86.5% in the test on NCI-H522 lung; 75.5% in the test on A549/ATCC NSCLC; 91.3% in the test on 786-0 renal; 97.9% in the test on COLO 205 colon; 97.7% in the test with DU-145 prostate; 59.4% in the test with K-562 leukemia. Further, the growth in the test on MDA-MB-231 breast was 83.4%; in the test on RXF 393 renal, 100%; in the test with SF-268 CNS, 97%; with SF-295 CNS it was 77.9%; in the test on SF-539 CNS, 93.8%; with UACC-257 melanoma, 94%. Moreover, the growth in the test with M14 melanoma was 80%.
Take `Cn1cc(-c2nc(-c3c[nH]c4ncccc34)cs2)c2cc(F)ccc21`: the growth in the test on NCI-H23 lung was 40.8%; in the test with NCI-H226 lung, 62.3%; in the test with NCI-H322M lung, 35.1%; in the test with HOP-62 NSCLC, 65.3%; in the test on NCI-H460 lung, 24.6%; with HOP-92 NSCLC it was 13.3%. For the same compound, the growth in the test on NCI-H522 lung was 22%; with A549/ATCC NSCLC, 36.3%; with 786-0 renal it was 41.3%; with COLO 205 colon, 49.4%; in the test on DU-145 prostate it was 64.4%; in the test on K-562 leukemia, 6.15% (active). Besides, the growth in the test with MDA-MB-231 breast is 20%; in the test on RXF 393 renal, 43.8%; in the test with SF-268 CNS, 44.4%; in the test on SF-295 CNS it was 19.9%; with SF-539 CNS, 53.9%; in the test with UACC-257 melanoma, 53.3%. For the same compound, in the test on M14 melanoma, the growth was 20.5%.
Consider `COc1ccc2[nH]cc(-c3nc(-c4c[nH]c5ncccc45)cs3)c2c1`, for which the growth with NCI-H23 lung was 48.3%; with NCI-H226 lung, 53.2%; with NCI-H322M lung, 44.5%; with HOP-62 NSCLC, 53.5%; with NCI-H460 lung it was 21.8%; in the test on HOP-92 NSCLC it was 25.9%. Also, the growth in the test with NCI-H522 lung is 31.3%; in the test on A549/ATCC NSCLC, 22.4%; in the test with 786-0 renal, 16.2%; in the test on COLO 205 colon it was -10.2% (active); in the test with DU-145 prostate, 47.1%; in the test with K-562 leukemia, 18.3%. The growth in the test on MDA-MB-231 breast is 39.1%; in the test on RXF 393 renal, 1.36% (active); with SF-268 CNS it was 58.8%; in the test on SF-295 CNS, 10.6%; in the test on SF-539 CNS, 25.2%; in the test with UACC-257 melanoma, -57% (active). In the test with M14 melanoma, the growth was 16.1%.
On to `Cn1cc(-c2csc(-c3cn(C(=O)OC(C)(C)C)c4ccccc34)n2)c2cccnc21`, for which the growth in the test with NCI-H23 lung is 70.4%; with NCI-H226 lung it was 91.4%; with NCI-H322M lung, 103%; in the test on HOP-62 NSCLC, 73.7%; with NCI-H460 lung, 60.7%; with HOP-92 NSCLC, 57.1%. For the same compound, the growth in the test with NCI-H522 lung was -8.18% (active); with A549/ATCC NSCLC, 52.9%; in the test with 786-0 renal, 76.6%; in the test with COLO 205 colon, 64.8%; with DU-145 prostate, 92.7%; in the test on K-562 leukemia it was 23.3%. In addition, the growth in the test with MDA-MB-231 breast was 65.4%; in the test on RXF 393 renal, 80.1%; in the test on SF-268 CNS it was 81.6%; with SF-295 CNS it was 48.2%; with SF-539 CNS, 71.4%; in the test on UACC-257 melanoma it was 82.9%. The growth in the test on M14 melanoma was 54.8%.
On to `O=C(N/N=C\c1c(O)ccc2ccccc12)C1CC1`, for which the growth with NCI-H23 lung is 36.4%; with NCI-H226 lung it was 79.6%; in the test with NCI-H322M lung, 33.7%; in the test with HOP-62 NSCLC, 55.8%; in the test on NCI-H460 lung it was 32.9%; with HOP-92 NSCLC, 43.1%. The growth with NCI-H522 lung is 11.6%; in the test with A549/ATCC NSCLC it was 58.4%; with 786-0 renal, 49.6%; in the test on COLO 205 colon, 96.3%; with DU-145 prostate, 69.1%; in the test with K-562 leukemia it was 34%. Further, the growth in the test with MDA-MB-231 breast is 38.5%; in the test with RXF 393 renal, 50.4%; in the test on SF-268 CNS, 42.3%; in the test on SF-295 CNS, 30%; with SF-539 CNS, 33.2%; with UACC-257 melanoma, 11.2%. The growth in the test on M14 melanoma is 39.9%.
For the compound `N#CC1C(=N)Cc2ccccc2-c2ccccc21` (stereo not given), the growth in the test on NCI-H23 lung is 57.1%; with NCI-H226 lung it was 77.8%; with NCI-H322M lung it was 78.5%; in the test on HOP-62 NSCLC it was 57.6%; with NCI-H460 lung, 27%; with HOP-92 NSCLC it was 49.6%. The growth in the test on NCI-H522 lung was 8.86% (active); with A549/ATCC NSCLC, 42.1%; in the test on 786-0 renal, 65.6%; in the test with COLO 205 colon it was 51.4%; with DU-145 prostate, 75.8%; in the test with K-562 leukemia, 16%. Further, the growth in the test with MDA-MB-231 breast is 57.2%; with RXF 393 renal it was 58.4%; in the test on SF-268 CNS, 61%; in the test on SF-295 CNS, 49%; with SF-539 CNS, 63.4%; in the test on UACC-257 melanoma it was 51.5%. For the same compound, in the test on M14 melanoma, the growth was 16.2%.
For `Cn1cc(-c2nc(-c3c[nH]c4ncccc34)cs2)c2cc(Br)ccc21`, the growth is 93.5% in the test on NCI-H23 lung; 95.7% in the test with NCI-H226 lung; 76.4% in the test with NCI-H322M lung; 109% in the test with HOP-62 NSCLC; 81.7% in the test on NCI-H460 lung; 89.1% in the test on HOP-92 NSCLC. The growth is 86.5% in the test with NCI-H522 lung; 86.7% with A549/ATCC NSCLC; 80.6% with 786-0 renal; 106% in the test on COLO 205 colon; 73.2% in the test on DU-145 prostate; 59.5% in the test on K-562 leukemia. In addition, the growth with MDA-MB-231 breast was 84.6%; with RXF 393 renal, 75.7%; with SF-268 CNS it was 99.1%; with SF-295 CNS it was 84.6%; in the test with SF-539 CNS, 108%; in the test with UACC-257 melanoma, 120%. Also, the growth with M14 melanoma was 75.5%.
